Screening data from PubChem BioAssay.
KKLEB cytotox = cytotoxicity in KKLEB CF airway cells, primary screen, cytotoxicity control for CF NF-kB inhibitor project, cell-based, uHTS, fluorescence assay plates | KKLEB CF airway cells viability, ATPlite luminescence, overnight; active compounds read low; cells stimulated with P. aeruginosa culture filtrate | activity change (cytotoxicity), % at 5 µM | 0.36% of 360,000 active | AID 602141, 2011;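 active = corrected activity change at or below -50% at 5 µM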
Peg3 promoter = Peg3 promoter-driven luciferase inhibitors, primary screen, cell-based, HeLa, luciferase luminescence | HeLa PEG-Prom luciferase reporter, overnight | inhibition, % at 20 µM | 1.7% of 360,000 active | AID 588405, 2011;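 active = inhibition of at least 50% at 20 µM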
TWEAK Fn14 block = inhibitors of TWEAK-Fn14 signaling, primary screen, luciferase reporter cells, uHTS; TWEAK-stimulated Fn14 reporter cells, luciferase luminescence, 8 h; inhibition, % at 10 µM; 2% of 360,000 active; AID 1159606, 2016; in the data active = inhibition above about 50%
TROY NFkB inh = inhibitors of TROY-driven NF-kB signaling, primary screen, Q293 LMP1-TROYcd cells, NF-kB luciferase, uHTS. AID 1347056, 2019. 0.98% of 360,000 active. inhibition, % at 10 µM. Q293 LMP1-TROYcd NF-kB luciferase reporter, 4 h;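 active = compounds whose plate-normalised and pattern-corrected inhibition of the luciferase reporter signal at the single screening dose is 50% or more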
CF NFkB block = inhibitors of PAF-induced NF-kB signaling, primary screen, cell-based, GFP fluorescence, uHTS. 0.86% of 360,000 active. AID 588850, 2011. inhibition, % at 5 µM. KKLEB NF-kB-GFP reporter, GFP fluorescence overnight;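 active = at least 50% inhibition at 5 µM, scaled per plate between neutral and stimulator controls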;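 note: PAF is a Pseudomonas aeruginosa culture filtrate used as stimulus; plate controls were PAF-stimulated DMSO wells for no effect and unstimulated DMSO wells for full effect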
HIF-2a block = HIF-2a reporter inhibitors, primary screen, luminescence, 786-0 RCC cells | 786-0 RCC cells HIF-2a reporter, luciferase luminescence, overnight | inhibition, % at 18.8 µM | 0.72% of 360,000 active;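 active = inhibition of the luminescence signal of 40% or more relative to plate controls, in a single-dose primary screen at 18.75 µM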
Mdm2-MdmX confirm = retested Mdm2-MdmX interaction blockers, confirmation, cell-based, luminescence, single concentration, set 2; 99% of 740 active; inhibition, % at 8 µM; shares compounds with HIF-2a block; SaOS-2 split-luciferase Mdm2/MdmX complementation;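 active = mean inhibition of the luminescence signal across two replicates at or above 26 percent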
HIF-2a conf = HIF-2a reporter inhibitor retest, confirmation, luminescence, 786-0 RCC cells | inhibition, % at 18.8 µM | AID 651580, 2012 | 56% of 1,800 active | shares compounds with HIF-2a block | HIF-2a luciferase reporter luminescence, overnight;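 active = mean inhibition across four replicates of at least 40 percent at the single tested concentration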
HIF-1a counter = HIF-1a luciferase reporter signal reduction – MiaPaCa-2 cells, single concentration, counter-screen for HIF-2a inhibitor project, confirmation | inhibition, % at 18.8 µM | shares compounds with HIF-2a block | MiaPaCa-2 HIF-1a luciferase reporter, desferoxamine, overnight | AID 651589, 2012 | 72% of 1,800 active;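 active = mean inhibition of the reporter signal across four replicates at the single tested dose of 50% or more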
* marks the source's active call; other numbers are inactive results; . = no result given. Hits are enriched below; roughly 4% of the tested compounds scored in any of these assays.

SMILES | KKLEB cytotox | Peg3 promoter | TWEAK Fn14 block | TROY NFkB inh | CF NFkB block | HIF-2a block | HIF-2a conf | HIF-1a counter | others
COc1ccccc1NC(=S)N=Nc1c(O)[nH]c2ccc(Br)cc12 | -17.6 | 92.5* | -18.4 | -12.4 | 23.3 | 6.7 | . | . | Mdm2-MdmX confirm=84.2*
Cc1cccc(OCc2n(CC(=O)OC3CC(C)CCC3C(C)C)c3ccccc3[n+]2C)c1 (stereo not given) | -56.6* | 102.8* | 74.5* | 64.2* | 68.7* | 95.8* | 27.4 | 106.3* | Mdm2-MdmX confirm=102.5*
N#Cc1ccsc1NC(=O)COC(=O)CCCSc1nc2ccccc2s1 | 0.1 | 10.2 | 30.4 | 26.4 | 7.9 | 63.9* | 69.2* | 52.7*
COc1ccccc1NC(=O)CSc1nc2sc(C)c(C)c2c(=O)n1C | -5.8 | -19.8 | 36.5 | 33.9 | 21.0 | 4.2 | . | .
COc1cccc(-c2cnc(C(O)c3ccc(-c4ccccc4)cc3)[nH]2)c1 (stereo not given) | 10.5 | 20.4 | 23.1 | 30.9 | -1.5 | -7.8 | . | .
O=C(/C=C/c1ccccc1Br)c1ccc2c(c1)OCO2 | -3.9 | -106.1 | 27.2 | -4.4 | -1.4 | -230.6 | . | .
COCC(Cc1ccccc1)NC(=O)Cn1cc(C)c(=O)[nH]c1=O (stereo not given) | -4.6 | -31.9 | -11.9 | -28.2 | -6.3 | -17.8 | . | .
O=C(NC1CCCCC1)C(c1cccnc1)N(C(=O)CCl)c1ccccc1Cl (stereo not given) | -7.8 | 29.6 | 61.9* | 1.8 | 9.5 | 30.1 | . | . | Mdm2-MdmX confirm=103.5*
COc1ccc(C2C3=C(Nc4ncnn42)c2ccccc2CCC3)cc1 (stereo not given) | -7.0 | 18.9 | -11.3 | -9.4 | 0.0 | 11.1 | . | .
CC(=O)NC(=C(Cl)Cl)S(=O)(=O)c1ccccc1 | 3.3 | -140.1 | 33.0 | -6.3 | 13.0 | 10.3 | . | .
CCOC(=O)Cc1csc(NC(=S)NC(=O)c2ccccc2C)n1 | 2.9 | -7.8 | 5.1 | -9.6 | 5.6 | 54.3* | 57.6* | 17.4
CN1/C(=C/C(=O)c2nc(S(C)(=O)=O)ncc2Cl)C(C)(C)c2ccccc21 | -47.1 | 111.0* | 84.2* | 69.6* | 94.6* | 91.5* | . | . | Mdm2-MdmX confirm=103.2*
C=C(C(=O)c1ccccc1)C(CC(=O)c1ccccc1)c1ccccc1 (stereo not given) | -54.6* | 99.5* | 71.4* | 11.1 | 52.2* | 94.7* | 56.6* | 102.6* | Mdm2-MdmX confirm=102.5*
COc1ccc(C=C2C=C(C(C)(C)C)C(=O)C(C(C)(C)C)=C2)cc1OC | -12.4 | 105.0* | -5.2 | 17.2 | 43.3 | 82.0* | 65.3* | 103.2*
CC(C)C(N)c1csc(NC(=O)Nc2ccccc2C(C)(C)C)n1 (stereo not given) | -24.4 | 9.2 | 6.9 | 4.8 | 24.6 | 1.7 | . | .
COc1ccc(-c2csc3ncnc(Cl)c23)cc1 | -12.8 | 3.3 | 12.7 | -2.9 | 29.0 | 11.8 | . | .
O=C(Cc1ccccc1)Nc1cccc([N+](=O)[O-])c1 | -8.9 | -0.7 | -4.7 | 4.7 | 6.9 | -3.2 | . | .
COc1cc(/C=C/C(=O)c2ccc(NS(=O)(=O)c3ccc(C)cc3)cc2)cc(OC)c1O | 13.3 | 64.8* | 60.4* | -0.2 | -13.9 | 53.8* | 64.3* | 103.6*
CC(C)(C)c1ccc(C(=O)NCc2nnc(SCC(=O)NC3CCCCC3)o2)cc1 | -1.8 | -16.8 | -18.7 | -35.8 | -20.1 | -44.4 | . | .
O=C(COc1ccc(Cl)cc1)Nc1nc(-c2ccncc2)cs1 | -28.8 | 2.3 | 5.4 | 23.2 | 6.0 | 0.0 | . | .
CN(CC(=O)Nc1ccc(OC(F)(F)F)cc1)C(=O)/C=C/c1cc2c(cc1[N+](=O)[O-])OCO2 | -17.4 | 2.8 | -11.3 | 8.2 | -17.2 | 20.9 | . | .
N#Cc1sc2nccc(Nc3ccccc3)c2c1N | -13.5 | 23.4 | 80.1* | 29.5 | 81.3* | 16.9 | . | . | Mdm2-MdmX confirm=91.2*
Cc1ccc(S(=O)(=O)/C(=C/Cl)NC(=O)c2ccccc2)cc1 | -26.1 | 80.7* | 76.8* | -10.4 | 49.1 | 41.4* | 8.0 | 67.5*
CN(C)CCCNc1cc(C(C)(C)C)nc2c(-c3ccc(Cl)cc3)cnn12 | -18.7 | 103.6* | -47.9 | -19.7 | 38.3 | -41.8 | . | . | Mdm2-MdmX confirm=102.5*
COc1ccc(OCC(=O)Nc2ccc3c(c2)nc(CCN2CCN(c4ccccn4)CC2)n3C)cc1 | 25.3 | 6.4 | 4.7 | 31.1 | -27.3 | -5.0 | . | .
SMILES | KKLEB cytotox | Peg3 promoter | TWEAK Fn14 block | TROY NFkB inh | CF NFkB block | HIF-2a block | HIF-2a conf | HIF-1a counter | others
NNC(=O)c1ccc(CSc2n[nH]c(=O)[nH]c2=O)cc1 | 12.5 | -96.1 | 4.4 | 5.9 | -15.9 | 12.4 | . | .
Cc1cccc(Cn2cc(/C=C/[N+](=O)[O-])c3ccccc32)c1 | -5.4 | 47.9 | 18.5 | -1.9 | 3.1 | 35.7 | . | .
C=C1CCc2c([nH]c3ccc(OCC(C)C)cc23)C1=O | -21.4 | 103.1* | 2.1 | -17.4 | 29.4 | 95.9* | -5.7 | 66.7*
Cc1cccc(CS(=O)(=O)c2nnc([C@H](Cc3ccccc3)NC(=O)OC(C)(C)C)o2)c1 | -21.5 | 105.6* | 28.6 | 14.3 | 69.1* | 7.9 | . | . | Mdm2-MdmX confirm=102.7*
CC1=NN(c2ccc(C(=O)O)cc2)C(=O)/C1=C/c1ccc(-c2ccccc2F)o1 | -1.2 | 28.1 | -26.5 | -0.5 | -5.2 | -4.8 | . | .
COc1cc2ncc(S(=O)(=O)c3ccccc3)c(N3CCC4(CC3)OCCO4)c2cc1OC | 6.1 | 24.0 | -10.2 | -3.3 | 16.9 | 40.2* | 21.7 | 98.4*
O=C(O)COc1ccc(-c2nccc(-c3ccccn3)n2)cc1 | -2.5 | -39.6 | 61.3* | 20.9 | -2.7 | 86.8* | 89.6* | 59.5*
CCOc1ccc(NC(=O)CN(C)C(=O)c2cc(C)on2)cc1OCC | -4.7 | 13.5 | 6.9 | 13.8 | 12.2 | -6.5 | . | .
COc1cc(/C=C/C(=O)c2ccc(C)c([N+](=O)[O-])c2)cc(OC)c1O | -38.7 | 63.0* | 68.9* | 31.9 | 43.3 | 46.8* | 20.7 | 35.8
COc1ccc(CN2C(=O)CN(S(C)(=O)=O)CC2(C)C(=O)NCc2ccccc2)cc1OC (stereo not given) | . | . | . | . | . | 8.4 | . | .
Cc1ccc(N=c2c([N+](=O)[O-])nn(-c3ccc4c(c3)OCCO4)n2O)cc1F | 8.4 | 33.2 | 99.8* | 90.6* | -15.1 | 70.2* | 83.6* | 94.4*
O=[N+]([O-])c1nn(-c2ccc3c(c2)OCCO3)n(O)c1=Nc1ccccc1 | 28.5 | 75.6* | 103.9* | 88.2* | -17.5 | 82.2* | 89.6* | 100.1* | Mdm2-MdmX confirm=95.5*
